In publication PMC11062922 (Nature Chemical Biology, 2023):
Read-outs that look alike come from different tables or passages of the source.

Legend:
Design in all cases: species or system human, MV4-11 + K-562 + COLO205 + SK-N-BE2 + OVCAR-8
[1] = test system: BMP2K; settings: read-out: apparent Kd; compound concentrations:100 nM and 1000 nM (sheet 'Samples'); n = 1
[2] = test system: CDC42; settings: read-out: apparent Kd, n = 1
[3] = test system: MAP3K1; settings: read-out: apparent Kd; compound concentrations:100 nM and 1000 nM (sheet 'Samples'); n = 1
[4] = test system: ULK1; settings: read-out: apparent Kd; compound concentrations:100 nM and 1000 nM (sheet 'Samples'); n = 1
[5] = test system: ULK3; settings: read-out: apparent Kd, n = 1
[6] = test system: CSNK1G1; settings: read-out: apparent Kd; compound concentrations:100 nM and 1000 nM (sheet 'Samples'); n = 1
[7] = test system: PIK3C2A; settings: read-out: apparent Kd; compound concentrations:100 nM and 1000 nM (sheet 'Samples'); n = 1
[8] = test system: FER; settings: read-out: apparent Kd; compound concentrations:100 nM and 1000 nM (sheet 'Samples'); n = 1
[9] = test system: PAK4; settings: read-out: apparent Kd; compound concentrations:100 nM and 1000 nM (sheet 'Samples'); n = 1
[10] = test system: RPS6KA6; settings: read-out: apparent Kd; compound concentrations:100 nM and 1000 nM (sheet 'Samples'); n = 1
[11] = test system: MYLK3; settings: read-out: apparent Kd, n = 1
[12] = test system: ILK; settings: read-out: apparent Kd, n = 1
[13] = test system: AIFM1; settings: read-out: apparent Kd, n = 1
[14] = test system: CDK6; settings: read-out: apparent Kd, n = 1
[15] = test system: CDC7; settings: read-out: apparent Kd, compound concentrations: 100 nM and 1000 nM (sheet 'Samples'), n = 1
[16] = test system: MAPK1; settings: read-out: apparent Kd, n = 1
[17] = test system: STRADA; settings: read-out: apparent Kd, n = 1
[18] = test system: MARK4; settings: read-out: apparent Kd; compound concentrations:100 nM and 1000 nM (sheet 'Samples'); n = 1
[19] = test system: MAP4K2; settings: read-out: apparent Kd; compound concentrations:100 nM and 1000 nM (sheet 'Samples'); n = 1
[20] = compound concentrations:100 nM and 1000 nM (sheet 'Samples')

COc1cc2ncn(-c3cc(OCc4cccs4)c(C(N)=O)s3)c2cc1OC [GSK312948A]
potency estimated from few doses [1]: 1430 nM
potency estimated from few doses [2, 20]: 1550 nM
potency estimated from few doses [3]: 1470 nM

Fc1ccc(-c2c(-c3ccncc3)[nH]c3nccnc23)cc1 [RO1155697-000]
potency estimated from few doses [4]: 1520 nM

CNC(=O)c1ccccc1Nc1nc(Nc2cccc(CS(C)(=O)=O)c2)ncc1C.O=CO [GSK1520489A]
potency estimated from few doses ([5]; compound concentrations: 100 nM and 1000 nM (sheet 'Samples'), CATDS: 1.2201291111952599E-2): 563 nM

Nc1nc(N)c2nc(-c3ccccc3)[nH]c2n1 [SKF-12778]
potency estimated from few doses [6]: 924 nM
potency estimated from few doses [7]: 2130 nM
potency estimated from few doses [5, 20]: 1140 nM

Cc1ccc(O)cc1Nc1ccnc2ccc(C(C)(C)C)cc12 [GW856805X]
potency estimated from few doses ([2]; compound concentrations: 100 nM and 1000 nM (sheet 'Samples'), CATDS: 2.73171121323963E-2): 1430 nM

Cl.Cn1c(=O)c(Cc2ccc(F)cc2F)cc2cnc(NC3CCOCC3)nc21 [RO3308757-001]
potency estimated from few doses [8]: 302 nM
potency estimated from few doses [9]: 1650 nM
potency estimated from few doses [10]: 599 nM
potency estimated from few doses [4]: 1550 nM

CC(=O)c1c(-c2ccncc2)[nH]c(-c2ccncc2)c1C [GW493036X]
potency estimated from few doses [6]: 717 nM

COc1cc(/C=N/Nc2ncnc3[nH]ncc23)ccc1O [GW578748X]
potency estimated from few doses [11, 20]: 2040 nM

COc1cc2ncn(-c3cc(O[C@H](C)c4ccccc4Cl)c(C(N)=O)s3)c2cc1OC [GSK237701A]
potency estimated from few doses [3]: 398 nM

Clc1ccc(-c2nn3ncccc3c2-c2ccnc(Nc3ccccc3)n2)cc1 [GW829055X]
potency estimated from few doses ([12]; compound concentrations: 100 nM and 1000 nM (sheet 'Samples'), CATDS: 5.2015680047351402E-2): 690 nM

Fc1cccc(COc2ccc(Nc3ncncc3C#Cc3ccccc3)cc2Cl)c1 [GW651576X]
potency estimated from few doses ([2]; compound concentrations: 100 nM and 1000 nM (sheet 'Samples'), CATDS: 5.6163427913581303E-2): 1410 nM
potency estimated from few doses ([12]; compound concentrations: 100 nM and 1000 nM (sheet 'Samples'), CATDS: 6.7664406837509503E-2): 1010 nM

Cl.Fc1cccc(COc2ccc(Nc3ncnc4cc(-c5ccc[nH]5)sc34)cc2Cl)c1 [GW693881A]
potency estimated from few doses ([13]; compound concentrations: 100 nM and 1000 nM (sheet 'Samples'), CATDS: 0.160865216132973): 1350 nM

CCCN1CCC(Oc2cc(Nc3nc(Nc4cccc(F)c4C(N)=O)c4cc[nH]c4n3)c(OC)cc2Cl)CC1 [GSK1713088A]
potency estimated from few doses ([14]; compound concentrations: 100 nM and 1000 nM (sheet 'Samples'), CATDS: 0.18030383020801999): 2000 nM

Cn1cc(C2=C(c3cccc([N+](=O)[O-])c3)C(=O)NC2=O)c2ccccc21 [RO0317474-000]
potency estimated from few doses ([15]; CATDS: 0.13743963750211899): 1670 nM

CC(=O)Nc1ccc2c(C3=C(c4cn(C)c5ccccc45)C(=O)NC3=O)cn(C)c2c1 [RO0317596-000]
potency estimated from few doses ([16]; compound concentrations: 100 nM and 1000 nM (sheet 'Samples'), CATDS: 0.12847476759448101): 1100 nM

Cc1ccc(C(=O)NC2CC2)cc1-c1ccc2[nH]ncc2c1 [GW820759X]
potency estimated from few doses ([13]; compound concentrations: 100 nM and 1000 nM (sheet 'Samples'), CATDS: 0.35268476986263803): 1040 nM

Cn1cc(C2=C(c3cn(CCCCCO)c4ccccc34)C(=O)NC2=O)c2ccccc21 [RO0318053-000]
potency estimated from few doses ([15]; CATDS: 8.0152233997933905E-2): 1890 nM

COc1cccc(C2=C(c3cn(C)c4c(C)cccc34)C(=O)NC2=O)c1 [RO3301012-000]
potency estimated from few doses ([15]; CATDS: 0.10055770090402801): 1800 nM

COc1ccc(C2=C(c3cn(C)c4ccccc34)C(=O)NC2=O)cc1OC [RO3206363-000]
potency estimated from few doses ([17]; compound concentrations: 100 nM and 1000 nM (sheet 'Samples'), CATDS: 3.11031335260477E-2): 2050 nM

Cc1[nH]nc2c1N=C(c1ccccc1Cl)c1cc([N+](=O)[O-])ccc1N2 [RO0274406-000]
potency estimated from few doses ([16]; compound concentrations: 100 nM and 1000 nM (sheet 'Samples'), CATDS: 7.1630348262951699E-2): 1230 nM

Cc1ccc(-n2nc(C(C)(C)C)cc2NC(=O)Nc2ccc(OCCN3CCOCC3)cc2)cc1 [BIRB0876BS]
potency estimated from few doses [12, 20]: 1870 nM

COc1cc(F)c(F)c(F)c1C(=O)c1cnc(NC2CCN(S(C)(=O)=O)CC2)nc1N [RO4600703-000]
potency estimated from few doses [13, 20]: 939 nM
potency estimated from few doses [16, 20]: 1580 nM

CCCCCNC(=O)[C@@H]1CCCN2C(=O)CC[C@H](NC(=O)[C@H](Cc3ccc(OP(=O)(O)O)cc3)NC(C)=O)C(=O)N12 [RO0324694-000]
potency estimated from few doses [13, 20]: 1670 nM

Nc1c(C(=O)c2ccccc2)cnn1-c1ccc(F)cc1 [RO1151246-000]
potency estimated from few doses [14, 20]: 2120 nM
potency estimated from few doses [18]: 1290 nM
potency estimated from few doses [7]: 1660 nM
potency estimated from few doses [17, 20]: 1830 nM

Cl.Oc1ccc2ncnc(Nc3ccc(OCc4ccccc4)cc3)c2c1 [GI262866A]
potency estimated from few doses [16, 20]: 617 nM

COc1cc2ncn(-c3cc(OCc4sccc4Cl)c(C(N)=O)s3)c2cc1OC [GSK448459A]
potency estimated from few doses [3]: 511 nM
potency estimated from few doses [19]: 827 nM

Nc1nccc(-c2c(-c3ccc(F)cc3)ncn2C2CCC(O)CC2)n1 (stereo not shown) [SB-223133]
potency estimated from few doses ([11]; compound concentrations: 100 nM and 1000 nM (sheet 'Samples'), CATDS: 2.9739343508474202E-2): 653 nM
